Entries with a potency or affinity are not part of this list. Active and inactive are the calls of the source. The rule behind the calls is not given here.
Target: Metabotropic glutamate receptor 4 (Homo sapiens) (UniProt Q14833)
Experiment: PubChem AID 2807
Details: CHO hmGluR4/Gqi5 calcium mobilization, PAM potentiation; series mostly up to 30 µM; potentiation (% max glutamate): at the top concentration

Sequence of Metabotropic glutamate receptor 4 (Homo sapiens) (Q14833 whole entry, looked up): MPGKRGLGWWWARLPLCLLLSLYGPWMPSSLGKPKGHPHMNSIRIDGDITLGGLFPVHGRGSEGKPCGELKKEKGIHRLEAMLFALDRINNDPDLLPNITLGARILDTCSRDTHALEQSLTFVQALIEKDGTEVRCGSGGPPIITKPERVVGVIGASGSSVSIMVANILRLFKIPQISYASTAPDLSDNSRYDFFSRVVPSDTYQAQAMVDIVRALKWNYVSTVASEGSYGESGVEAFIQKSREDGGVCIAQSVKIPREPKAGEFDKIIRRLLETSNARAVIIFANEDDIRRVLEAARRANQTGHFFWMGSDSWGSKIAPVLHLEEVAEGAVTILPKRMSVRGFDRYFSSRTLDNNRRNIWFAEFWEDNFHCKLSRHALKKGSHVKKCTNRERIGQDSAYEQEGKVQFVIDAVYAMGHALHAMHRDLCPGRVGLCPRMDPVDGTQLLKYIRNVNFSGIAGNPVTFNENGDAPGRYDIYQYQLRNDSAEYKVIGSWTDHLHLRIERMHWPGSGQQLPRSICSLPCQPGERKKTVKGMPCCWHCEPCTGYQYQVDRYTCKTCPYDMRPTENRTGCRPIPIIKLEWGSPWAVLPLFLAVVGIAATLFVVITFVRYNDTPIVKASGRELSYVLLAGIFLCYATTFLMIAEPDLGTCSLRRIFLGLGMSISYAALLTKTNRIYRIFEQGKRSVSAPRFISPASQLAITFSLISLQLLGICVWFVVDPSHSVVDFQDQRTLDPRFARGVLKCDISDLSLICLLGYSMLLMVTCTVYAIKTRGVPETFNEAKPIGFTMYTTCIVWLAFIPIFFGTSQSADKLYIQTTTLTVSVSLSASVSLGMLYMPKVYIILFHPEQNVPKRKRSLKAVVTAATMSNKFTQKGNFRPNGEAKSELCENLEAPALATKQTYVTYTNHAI

Potentiation (% max glutamate), inactive:
O=C(Nc1ccc(Cl)c(Cl)c1)c1cnccn1 15.3%
O=C(Nc1ccc(Cl)c(Cl)c1)c1cc2ccccc2o1 22.2%
O=C(Nc1ccc(Cl)c(Cl)c1)C1CCCCC1 28.3%
O=C(Nc1ccc(Cl)c(Cl)c1)c1ccccc1 29.1%
O=C(Nc1ccc(Cl)c(Cl)c1)c1ccc(-c2ccccc2)o1 18%
Cn1cccc1C(=O)Nc1ccc(Cl)c(Cl)c1 23.5%
